Screen size: about 1,400 compounds; about 350 (25%) were called active. About 2% were inconclusive and are not listed. No rule for the calls is given here. Not all results are given here. Entries with a potency or affinity are not part of this list.
assay: inhibitors of Clostridioides difficile proliferation – 4-point retest, confirmation (AID 1224921); conditions: Clostridioides difficile clinical isolate growth, OD600, 24 h, hits give low values; at 30 µM unless noted;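 also: plate controls were DMSO wells for no effect and levofloxacin 16 µg/mL wells for full effect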

Max activity, inactive:
CO[C@H]1CN(C)C(=O)c2ccc(NC(C)=O)cc2OC[C@@H](C)N(Cc2cc(F)ccc2F)C[C@H]1C -8.57% [at 1.95 µM], CCCNC(=O)Nc1ccc2c(c1)OC[C@@H](C)N(Cc1ccccc1)C[C@H](C)[C@H](OC)CN(C)C2=O 33.5%, CCS(=O)(=O)Nc1ccc2c(c1)C(=O)N(C)C[C@H](OC)[C@H](C)CN(CC1CCCC1)[C@H](C)CO2 -9.54% [at 1.95 µM], C[C@@H]1CN([C@@H](C)CO)C(=O)Cc2cc(NC(=O)Nc3ccc(C(F)(F)F)cc3)ccc2O[C@@H]1CN(C)Cc1ccccc1 36.8% [at 35 µM], C[C@@H]1CN([C@H](C)CO)C(=O)Cc2cc(NC(=O)Nc3cccc4ccccc34)ccc2O[C@H]1CN(C)Cc1ccccc1 31.3% [at 8 µM], CC(C)NC(=O)Nc1ccc2c(c1)CC(=O)N([C@@H](C)CO)C[C@@H](C)[C@@H](CN(C)Cc1ccc(-c3ccccc3)cc1)O2 42.2%, C[C@@H]1CN([C@@H](C)CO)C(=O)Cc2cc(NC(=O)CCCN(C)C)ccc2O[C@H]1CN(C)Cc1ccc(Oc2ccccc2)cc1 12.2% [at 8 µM], C[C@H](CO)N1C[C@H](C)[C@@H](CN(C)Cc2ccccc2)Oc2ccc(NC(=O)Nc3cccc4ccccc34)cc2CC1=O 21.6%, C[C@@H]1CN([C@@H](C)CO)C(=O)Cc2cc(NC(=O)Nc3cccc4ccccc34)ccc2O[C@H]1CN(C)Cc1ccccc1 34.5%, CCCN(C)C[C@H]1Oc2cc(C#CCC3CCCC3)ccc2S(=O)(=O)N([C@@H](C)CO)C[C@H]1C 28.1% [at 8 µM], CCCN1C[C@H](C)[C@@H](OC)CN(C)C(=O)c2ccc(NC(=O)c3ccc(F)cc3)cc2OC[C@@H]1C -10.8% [at 1.95 µM], CO[C@@H]1CN(C)C(=O)c2cc(NC(C)=O)ccc2OC[C@@H](C)N(Cc2nccs2)C[C@@H]1C 17.3%, O=C(C[C@@H]1C[C@H]2c3cc(NC(=O)NC4CCCC4)ccc3O[C@H]2[C@@H](CO)O1)NCc1ccccc1F -6.86% [at 1.95 µM], CO[C@H]1CN(C)C(=O)c2ccc(NC(C)=O)cc2OC[C@H](C)N(C(=O)c2ccccc2F)C[C@@H]1C -11.1% [at 0.5 µM], C[C@@H]1CN([C@H](C)CO)S(=O)(=O)c2ccc(/C=C/c3ccccc3)cc2O[C@@H]1CN(C)C(=O)Nc1cc(F)ccc1F 35.6%, CO[C@H]1CN(C)C(=O)c2cc(NC(=O)C3CCC3)ccc2OC[C@@H](C)N(Cc2ccc(F)cc2)C[C@@H]1C 29.4%, CCC(=O)N1C[C@@H](C)[C@H](OC)CN(C)C(=O)c2ccc(NC(=O)c3cc(C)on3)cc2OC[C@@H]1C -1.88% [at 1.95 µM], C[C@@H](NC(=O)C[C@H]1C=C[C@@H](NC(=O)CN2CCOCC2)[C@H](CO)O1)c1ccccc1 -14.1% [at 8 µM], CCC(=O)Nc1ccc2c(c1)C(=O)N(C)C[C@H](OC)[C@H](C)CN(C(=O)CN1CCOCC1)[C@@H](C)CO2 -5.93% [at 8 µM], COc1cccc(NC(=O)N[C@H]2C=C[C@H](CC(=O)NCc3ccncn3)O[C@@H]2CO)c1 -9.51% [at 0.5 µM], CCCC#Cc1ccc2c(c1)O[C@@H](CN(C)Cc1ccncc1)[C@@H](C)CN([C@H](C)CO)S2(=O)=O 33.3%, CO[C@H]1CN(C)C(=O)c2cc(NC(C)=O)ccc2OC[C@@H](C)N(CC2CCCCC2)C[C@H]1C -7.37% [at 1.95 µM], O=C(N[C@H]1C=C[C@@H](CC(=O)N2CCc3ccccc3C2)O[C@H]1CO)C1CC1 -11.9% [at 1.95 µM], Cc1ccc(-c2ccc3c(c2)O[C@H](CN(C)C(=O)NC(C)C)[C@H](C)CN([C@@H](C)CO)S3(=O)=O)cc1 20.5%, Cc1ccc(-c2ccc3c(c2)O[C@H](CN(C)Cc2ccncc2)[C@@H](C)CN([C@@H](C)CO)S3(=O)=O)cc1 32.6%, C/C=C/c1cnc2c(c1)C(=O)N([C@@H](C)CO)C[C@H](C)[C@H](CN(C)Cc1ccc(F)cc1)O2 9.72%, O=C(N[C@H]1C=C[C@@H](CC(=O)N2CCc3ccccc3C2)O[C@@H]1CO)C1CC1 -6.96%, CC(C)C#Cc1ccc2c(c1)O[C@@H](CN(C)Cc1cccnc1)[C@H](C)CN([C@H](C)CO)S2(=O)=O 36.4%, COc1ccc(-c2ccc([C@@H]3[C@H](C#N)N(C(=O)C4CCCC4)[C@H]3CO)cc2)cc1 -7.24% [at 1.95 µM], C/C=C/c1cnc2c(c1)C(=O)N([C@H](C)CO)C[C@H](C)[C@H](CN(C)Cc1ccc(F)cc1)O2 14.8%, COc1cccc(-c2ccc3c(c2)O[C@H](CN(C)Cc2ccncc2)[C@@H](C)CN([C@@H](C)CO)S3(=O)=O)c1 21.8% [at 35 µM], CO[C@H]1CN(C)C(=O)c2cc(NC(=O)c3cccc(F)c3)ccc2OC[C@@H](C)N(C(C)=O)C[C@H]1C 19% [at 8 µM], CC(C)CC#Cc1ccc2c(c1)O[C@H](CN(C)Cc1cccnc1)[C@@H](C)CN([C@@H](C)CO)S2(=O)=O 39.7%, CO[C@H]1CN(C)C(=O)c2cc(NC(=O)Nc3cccc(F)c3)ccc2OC[C@@H](C)N(C)C[C@H]1C -11.4% [at 1.95 µM], C[C@H](CO)N1C[C@H](C)[C@@H](CN(C)Cc2cccnc2)Oc2cc(C#CC3CCCCC3)ccc2S1(=O)=O 30.4%, O=C(C[C@H]1C[C@@H]2c3cc(NC(=O)Nc4ccc(F)cc4)ccc3O[C@@H]2[C@H](CO)O1)NC1CCCCC1 16%, CCCC(=O)Nc1ccc2c(c1)OC[C@@H](C)N(Cc1ccncc1)C[C@H](C)[C@H](OC)CN(C)C2=O 14.1%, O=C(C[C@@H]1C[C@H]2c3cc(NC(=O)Nc4ccc(C(F)(F)F)cc4)ccc3O[C@H]2[C@@H](CO)O1)NC1CCCCC1 -15.4% [at 1.95 µM], CO[C@H]1CN(C)C(=O)c2cc(NC(=O)c3ccccc3)ccc2OC[C@H](C)N(C(=O)CN(C)C)C[C@H]1C -13% [at 1.95 µM], CO[C@@H]1CN(C)C(=O)c2cc(NC(=O)c3cc(C)on3)ccc2OC[C@@H](C)N(C(C)=O)C[C@@H]1C -12.6% [at 1.95 µM], O=C(C[C@H]1CC[C@H]2[C@@H](COC[C@H](O)CN2Cc2cc(F)ccc2F)O1)NCc1ccc(F)cc1 -6.27%, O=C(C[C@H]1CC[C@H]2[C@@H](COC[C@@H](O)CN2Cc2cc(F)ccc2F)O1)NCc1ccc(Cl)cc1 12.5%, C[C@H](CO)N1C[C@H](C)[C@H](CN(C)C)Oc2cc(-c3ccccc3F)ccc2S1(=O)=O -3.75% [at 1.95 µM], COc1ccc(S(=O)(=O)Nc2cccc3c2O[C@@H](CN(C)S(=O)(=O)c2c(C)noc2C)[C@H](C)CN([C@H](C)CO)C3=O)cc1 14.4%, Cc1ccc(-c2ccc3c(c2)O[C@@H](CN(C)Cc2ccncc2)[C@@H](C)CN([C@@H](C)CO)S3(=O)=O)cc1 21.6%, CCC(=O)Nc1ccc2c(c1)OC[C@@H](C)N(CC1CCCCC1)C[C@H](C)[C@H](OC)CN(C)C2=O 11.5%, CC(C)[C@@H](C)NC(=O)N(C)C[C@@H]1OCc2ccccc2-c2ccccc2C(=O)N([C@@H](C)CO)C[C@H]1C 34.8%, CO[C@H]1CN(C)C(=O)c2ccc(NC(=O)C3CC3)cc2OC[C@@H](C)N(Cc2cncnc2)C[C@@H]1C -5.55%, COc1ccc(-c2ccc3n(c2=O)C[C@H]2[C@H](CO)[C@@H](C(=O)N4CCOCC4)[C@@H]3N2C)cc1 -4.95%, CC(C)CC#Cc1ccc2c(c1)O[C@H](CN(C)Cc1ccncc1)[C@H](C)CN([C@H](C)CO)S2(=O)=O 19.2% [at 8 µM], C[C@H]1CN([C@@H](C)CO)C(=O)c2cc(C#CCN(C)C)cnc2O[C@@H]1CN(C)Cc1ccc(C(=O)O)cc1 -11.6% [at 1.95 µM], O=C(Nc1ccc(Cl)c(Cl)c1)N[C@@H]1CC[C@@H](CCn2cc(C3CCCCC3)nn2)O[C@@H]1CO 30.5% [at 0.5 µM], COc1ccccc1CNC(=O)C[C@H]1C[C@@H]2c3cc(NC(=O)NC4CCCC4)ccc3O[C@@H]2[C@@H](CO)O1 12.1%, CC(C)NC(=O)N(C)C[C@H]1Oc2cc(C#Cc3cccc(F)c3)ccc2S(=O)(=O)N([C@@H](C)CO)C[C@@H]1C 30.3%, COc1cccc(C#Cc2ccc3c(c2)O[C@@H](CN(C)C)[C@H](C)CN([C@@H](C)CO)S3(=O)=O)c1 41.9%, C[C@@H]1CN([C@H](C)CO)S(=O)(=O)c2ccc(C#Cc3ccc(F)cc3)cc2O[C@@H]1CN(C)S(C)(=O)=O -24% [at 1.95 µM], C[C@H](CO)N1C[C@H](C)[C@@H](CN(C)C)Oc2cc(C#Cc3ccc(F)cc3)ccc2S1(=O)=O 18.3%, C[C@@H]1CN([C@@H](C)CO)S(=O)(=O)c2ccc(C#Cc3cccc(F)c3)cc2O[C@@H]1CN(C)C 8.04%, COc1cccc(C#Cc2ccc3c(c2)O[C@H](CN(C)C)[C@@H](C)CN([C@H](C)CO)S3(=O)=O)c1 8.78%, C[C@H]1CN([C@@H](C)CO)S(=O)(=O)c2ccc(C#Cc3ccccc3F)cc2O[C@@H]1CN(C)C 20.5%, COc1cccc(C#Cc2ccc3c(c2)O[C@H](CN(C)C)[C@H](C)CN([C@@H](C)CO)S3(=O)=O)c1 -8.62% [at 1.95 µM]
